From PubChem BioAssay (NCATS)
Values joined by “and” are separate entries in the source; they are usually repeats but may differ in a detail not shown here. Equal entries are not always repeated. Inconclusive results are not listed. Active and inactive are the calls of the source. Unless noted, calls come from the whole dose curve; as a rule, active = well fitted curve in the direction sought with a large enough effect; inconclusive = small, poorly fitted or top-dose-only effect, or another doubt; inactive = no such curve, though single readings can be large; an effect the other way counts as inactive or inconclusive.

Legend:
UISO = test: qHTS assay to identify novel small-molecules to repurpose for Merkel cell carcinoma treatment (AID 1296009); conditions: MCC and control cell lines, CellTiter-Glo viability, 72 h; series mostly up to 46 µM; note: nearly all actives have a fitted effect of over 60% in size; note: potency is the fitted concentration of half-maximal effect
Procedure, shortened: (§1)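 72 hr, 37 degree celsius; NPC 8-pt / MIPE 11-pt dose response; compound pinned in DMSO; CellTiter-Glo, 10 min RT, luminescence; normalized to no-cell and DMSO controls.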

C33A = test: Primary qHTS to identify gynecologic anti-cancer compounds using libraries of approved drugs and bioactive compounds (AID 1345084); conditions: Gynecologic cancer cell panel viability, ATPlite luminescence, 48 h; series mostly up to 57.5 µM; note: nearly all actives have a fitted effect of over 55% in size; note: potency is the fitted concentration of half-maximal effect
Procedure, shortened: (§2)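 48 h compound exposure at 37 C, 5% CO2; five-point qHTS. ATPlite luminescence readout of cell ATP.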

Es-2 = test: as above; conditions: Gynecologic cancer cell panel viability, ATPlite luminescence, 48 h; series mostly up to 57.5 µM
Procedure, shortened: as §2

HeLa = test: as above; conditions: Gynecologic cancer cell panel viability, ATPlite luminescence, 48 h; series mostly up to 57.5 µM
Procedure, shortened: as §2

JEG-3 = test: as above; conditions: Gynecologic cancer cell panel viability, ATPlite luminescence, 48 h; series mostly up to 57.5 µM
Procedure, shortened: as §2

OV90 = test: as above; conditions: Gynecologic cancer cell panel viability, ATPlite luminescence, 48 h; series mostly up to 57.5 µM
Procedure, shortened: as §2

PA-1 = test: as above; conditions: Gynecologic cancer cell panel viability, ATPlite luminescence, 48 h; series mostly up to 57.5 µM
Procedure, shortened: as §2

Tov112D = test: as above; conditions: Gynecologic cancer cell panel viability, ATPlite luminescence, 48 h; series mostly up to 57.5 µM
Procedure, shortened: as §2

WaGa = test: qHTS assay to identify novel small-molecules to repurpose for Merkel cell carcinoma treatment (AID 1296009); conditions: MCC and control cell lines, CellTiter-Glo viability, 72 h; series mostly up to 46 µM; note: nearly all actives have a fitted effect of over 60% in size; note: potency is the fitted concentration of half-maximal effect
Procedure, shortened: as §1

CASKI = test: Primary qHTS to identify gynecologic anti-cancer compounds using libraries of approved drugs and bioactive compounds (AID 1345084); conditions: Gynecologic cancer cell panel viability, ATPlite luminescence, 48 h; series mostly up to 57.5 µM; note: nearly all actives have a fitted effect of over 55% in size; note: potency is the fitted concentration of half-maximal effect
Procedure, shortened: as §2

Hek293T = test: as above; conditions: Gynecologic cancer cell panel viability, ATPlite luminescence, 48 h, control line for the selectivity index; series mostly up to 57.5 µM
Procedure, shortened: as §2

Tov-21-G = test: as above; conditions: Gynecologic cancer cell panel viability, ATPlite luminescence, 48 h; series mostly up to 57.5 µM
Procedure, shortened: as §2

[1] = qHTS assay to identify inhibitors of the type 1 interferon - major histocompatibility complex class I in skeletal muscle: Counter screen cell viability and HiBit confirmation (AID 1347412); conditions: iHSKM muscle cells + IFN-b, HiBiT or CellTiter-Glo, 24 h; Potency: HiBiT; Viability, at 45.9 µM (top of the series); note: % is set by controls: 0 for no effect and ±100 for the full control effect; nearly all actives have a fitted effect of over 60% in size
Procedure, shortened: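 Luminescence read-out: Nano-Glo HiBiT lytic signal from C-terminally HiBiT-tagged HLA-B in CRISPR-edited human myoblasts, plus CellTiter Glo ATP as viability counter screen. IFN-beta 4.0 ng/ml; 24 hrs treatment at 37 C, 5% CO2.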

SKOV3 = test: Primary qHTS to identify gynecologic anti-cancer compounds using libraries of approved drugs and bioactive compounds (AID 1345084); conditions: Gynecologic cancer cell panel viability, ATPlite luminescence, 48 h; series mostly up to 57.5 µM; note: nearly all actives have a fitted effect of over 55% in size; note: potency is the fitted concentration of half-maximal effect
Procedure, shortened: as §2

[2] = Drug repurposing screens with cells derived from glioblastoma tumor samples (AID 1345199); conditions: GBM patient neurospheres viability, ATP luminescence, 48 h; note: nearly all actives have a fitted effect of over 40% in size; note: potency is the fitted concentration of half-maximal effect; for activity, negative = cell killing: % is set by controls: 0 for no effect and ±100 for the full control effect
Procedure, shortened: (§3)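 Four patient lines of CD133+ GBM neurospheres were screened at several concentrations; hits were retested in those lines plus three slower-growing GBM lines, using 48-hour treatment and ATP-based viability.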

astro = test: as above; conditions: viability, ATP luminescence, 48 h; series mostly up to 45.9 µM
Procedure, shortened: as §3

[3] = biological target: Nuclear receptor subfamily 1 group I member 2 (Rattus norvegicus) (UniProt Q9R1A7); test: qHTS assay for small molecule activators of the rat pregnane X receptor (rPXR) signaling pathway (AID 651751; call rule not given here; note: 0% is about no effect); conditions: rPXR reporter cells, luciferase (One-Glo), 24 h
Nuclear receptor subfamily 1 group I member 2 (Rattus norvegicus), sequence (Q9R1A7 whole entry, looked up): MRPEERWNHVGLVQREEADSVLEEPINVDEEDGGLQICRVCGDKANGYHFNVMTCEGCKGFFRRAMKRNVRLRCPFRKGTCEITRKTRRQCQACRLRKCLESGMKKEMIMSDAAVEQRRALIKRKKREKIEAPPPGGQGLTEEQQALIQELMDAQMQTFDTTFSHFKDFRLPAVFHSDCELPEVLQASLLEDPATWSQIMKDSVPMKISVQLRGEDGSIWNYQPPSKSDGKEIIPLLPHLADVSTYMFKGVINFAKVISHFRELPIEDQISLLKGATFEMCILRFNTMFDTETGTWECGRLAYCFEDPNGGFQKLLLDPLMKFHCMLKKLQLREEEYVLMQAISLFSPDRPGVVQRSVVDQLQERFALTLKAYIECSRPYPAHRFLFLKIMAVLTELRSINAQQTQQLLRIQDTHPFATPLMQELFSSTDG

[4] = qHTS assay for small molecule activators of the human pregnane X receptor (PXR) signaling pathway (AID 720659; call rule not given here; note: 0% is about no effect)
CAOV3 = test: Primary qHTS to identify gynecologic anti-cancer compounds using libraries of approved drugs and bioactive compounds (AID 1345084); conditions: Gynecologic cancer cell panel viability, ATPlite luminescence, 48 h; series mostly up to 57.5 µM; note: nearly all actives have a fitted effect of over 55% in size; note: potency is the fitted concentration of half-maximal effect
Procedure, shortened: as §2

[5] = at 46.1 µM (top of the series), tumour line C
[6] = at 45.9 µM (top of the series), tumour line B
[7] = at 45.9 µM (top of the series), tumour line D
[8] = at 46 µM (top of the series), tumour line A

COC(=O)Nc1nc2ccc(C(=O)c3cccs3)cc2[nH]1
active: Potency (UISO) 23.5 nM | Potency (C33A) 1 µM | Potency (Es-2) 0.282 µM | Potency (HeLa) 0.158 µM | Potency (JEG-3) 0.355 µM | Potency (OV90) 7.08 µM | Potency (PA-1) 0.224 µM | Potency (Tov112D) 316 nM

Fc1ccc([C@@H]2CCNC[C@H]2COc2ccc3c(c2)OCO3)cc1
inactive: Potency (UISO) | Potency (WaGa) | Potency (C33A) | Potency (CASKI) | Potency (HeLa) | Potency (Hek293T) | Potency (JEG-3) | Potency (PA-1) | Potency (Tov-21-G) | Potency (Tov112D) | Potency [1]

COc1ccc(CCN(C)CCCC(C#N)(c2ccc(OC)c(OC)c2)C(C)C)cc1OC (centres undefined)
active: Potency ([2]; tumour line A) 10 µM | Potency ([2]; tumour line B) 35.5 µM
inactive: Potency (UISO) | Potency (WaGa) | Potency (C33A) | Potency (CASKI) | Potency (Es-2) | Potency (HeLa) | Potency (Hek293T) | Potency (JEG-3) | Potency (PA-1) | Potency (SKOV3) | Potency (Tov-21-G) | Potency (Tov112D) | activity, negative = cell killing [2, 5] -2.06%

COc1cc2nc(N3CCN(C(=O)c4ccco4)CC3)nc(N)c2cc1OC
active: Potency (WaGa) 20.9 µM | Potency (astro) 25.1 µM
inactive: Potency (C33A) | Potency (CASKI) | Potency (HeLa) | Potency (Tov112D)

Cc1cn([C@H]2C[C@H](N=[N+]=[N-])[C@@H](CO)O2)c(=O)[nH]c1=O
inactive: Potency (C33A) | Potency (Es-2) | Potency (HeLa) | Potency (Hek293T) | Potency (JEG-3) | Potency (OV90) | Potency (SKOV3) | Potency (Tov-21-G) | Potency (Tov112D) | activity, negative = cell killing [2, 6] -5.14% and -10.6% | activity, negative = cell killing [2, 7] -11% and -22.6% | activity, negative = cell killing [2, 5] -8.55% and -21.3% | max response [3] -4.33% and 1.62%

O=C(C1CCCCC1)N1CC(=O)N2CCc3ccccc3C2C1 (centres undefined)
inactive: Potency (C33A) | Potency (CASKI) | Potency (Es-2) | Potency (HeLa) | Potency (Hek293T) | Potency (JEG-3) | Potency (OV90) | Potency (PA-1) | Potency (SKOV3) | Potency (Tov-21-G) | Potency (Tov112D) | activity, negative = cell killing [2, 6] -15.1% | activity, negative = cell killing [2, 7] -7.27% | activity, negative = cell killing [2, 5] -6.57% | Potency (astro)

CN(C)CCCN1c2ccccc2CCc2ccc(Cl)cc21
inactive: Potency (C33A) | Potency (HeLa) | Potency (JEG-3) | Potency (PA-1) | Potency (Tov-21-G) | activity, negative = cell killing [2, 5] -8.66%
active: Potency (WaGa) 18.7 µM | Potency ([2]; tumour line A) 5.01 µM | Potency ([2]; tumour line B) 20 µM | Potency ([2]; tumour line D) 12.6 µM

CCC1(c2ccccc2)C(=O)NCNC1=O
inactive: Potency (C33A) | Potency (CASKI) | Potency (Es-2) | Potency (HeLa) | Potency (Hek293T) | Potency (JEG-3) | Potency (OV90) | Potency (PA-1) | Potency (SKOV3) | Potency (Tov-21-G) | Potency (Tov112D) | activity, negative = cell killing [2, 6] -7.45% | activity, negative = cell killing [2, 7] 9.05% | activity, negative = cell killing [2, 8] -15.2% | activity, negative = cell killing [2, 5] -6.01% | Potency (astro) | outcome [4]

CC[C@@]1(O)C(=O)OCc2c1cc1n(c2=O)Cc2cc3c(CN(C)C)c(O)ccc3nc2-1
active: Potency (UISO) 237 nM and 46.9 nM | Potency (WaGa) 3.8 nM and 26.4 nM | Potency (C33A) 2.51 µM and 7.08 µM | Potency (CASKI) 1.26 µM and 4.47 µM | Potency (Es-2) 2 µM | Potency (Hek293T) 8.91 µM | Potency (PA-1) 447 nM and 1.58 µM | Potency (SKOV3) 14.1 µM | Potency (Tov-21-G) 31.6 µM | Potency (Tov112D) 316 nM and 1.41 µM | Potency ([2]; tumour line A) 0.891 µM | Potency ([2]; tumour line D) 3.55 µM | Potency (astro) 17.8 µM
inactive: Potency (HeLa) | activity, negative = cell killing [2, 5] -20.9%

CC(CCc1ccc(O)cc1)NCCc1ccc(O)c(O)c1 (centres undefined)
inactive: Potency (WaGa) | Potency (C33A) | Potency (CAOV3) | Potency (CASKI) | Potency (Es-2) | Potency (HeLa) | Potency (Hek293T) | Potency (JEG-3) | Potency (OV90) | Potency (Tov-21-G) | Potency (Tov112D) | activity, negative = cell killing [2, 5] 5.45%
active: Potency ([2]; tumour line A) 28.2 µM | Potency ([2]; tumour line B) 31.6 µM

COc1ccccc1N1CCN(CC(O)COc2cccc3ccccc23)CC1 (centres undefined)
inactive: Potency (UISO) | Potency (WaGa) | activity, negative = cell killing [2, 5] -13.1%
active: Potency (C33A) 8.91 µM | Potency (CASKI) 14.1 µM | Potency (Es-2) 25.1 µM | Potency (Hek293T) 31.6 µM | Potency (PA-1) 3.55 µM | Potency (SKOV3) 1.78 µM | Potency ([2]; tumour line A) 12.6 µM

O=C(Nc1ccc([N+](=O)[O-])cc1Cl)c1cc(Cl)ccc1O
inactive: Potency (OV90) | max response [3] -12.4% | outcome [4]
active: Potency (UISO) 3260 nM | Potency (WaGa) 4.61 µM | Potency (C33A) 2.51 µM | Potency (CASKI) 6.31 µM | Potency (Es-2) 2.51 µM | Potency (HeLa) 1.26 µM | Potency (Hek293T) 1.78 µM | Potency (JEG-3) 2.82 µM | Potency (PA-1) 2 µM | Potency (SKOV3) 3.98 µM | Potency (Tov-21-G) 3.55 µM | Potency (Tov112D) 2000 nM | Potency (astro) 0.282 µM

CN(C)c1nc(N(C)C)nc(N(C)C)n1
inactive: Potency (UISO) | Potency (WaGa) | Potency (C33A) | Potency (CASKI) | Potency (Es-2) | Potency (HeLa) | Potency (Hek293T) | Potency (JEG-3) | Potency (OV90) | Potency (PA-1) | Potency (Tov-21-G) | Potency (Tov112D) | activity, negative = cell killing ([2]; at 20 µM (top of the series), tumour line C) 0.771% | activity, negative = cell killing ([2]; at 21.2 µM (top of the series), tumour line B) -14% | activity, negative = cell killing ([2]; at 21.2 µM (top of the series), tumour line D) -14.3% | activity, negative = cell killing ([2]; at 21.3 µM (top of the series), tumour line A) -32%

O=c1[nH]cc(F)c(=O)[nH]1
inactive: Potency (CAOV3) | Potency (CASKI) | Potency (Es-2) | Potency (HeLa) | Potency (Hek293T) | Potency (OV90) | Potency (SKOV3) | Potency (Tov112D) | activity, negative = cell killing [2, 6] -26.1% | activity, negative = cell killing [2, 8] -11.3% | activity, negative = cell killing [2, 5] -29.9% | outcome [4]
active: Potency (WaGa) 10.5 µM
